Results taken from PubChem BioAssay (NCI).
Compounds without any hit were thinned out: in the full panel of roughly 79,000, 15% have a hit. Values without a mark were called inactive. Activity calls are given as the source filed them. Rule as the data show it: active = growth inhibition above about 70%; inactive = the rest.

How the values were obtained:
[1] = NCI Yeast Anticancer Drug Screen. Data for the rad50 strain (AID 155);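 also: 0% = growth of vehicle-only cultures of the same strain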; settings: S. cerevisiae rad50 strain growth inhibition, active compounds read high
In short: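 Readout: growth inhibition relative to vehicle-treated cultures. Compound exposure was carried out in a genetically defined yeast strain deficient in DNA damage repair.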

[2] = NCI Yeast Anticancer Drug Screen. Data for the mec2-1 strain (AID 157); settings: S. cerevisiae mec2-1 strain, active compounds read high
In short: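 Growth inhibition is read against vehicle-treated controls after compound exposure of the mec2-1 yeast strain, which is defective in DNA damage repair or cell cycle control.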

[3] = NCI Yeast Anticancer Drug Screen. Data for the sgs1 mgt1 strain (AID 161);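 also: 0% = growth of cultures given vehicle only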; settings: S. cerevisiae sgs1 mgt1 strain, active compounds read high
In short: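 Growth of a repair-deficient yeast mutant was monitored after compound treatment and expressed as inhibition relative to vehicle-treated cultures.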

[4] = NCI Yeast Anticancer Drug Screen. Data for the cln2 rad14 strain (AID 165);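 also: 0% = growth equal to vehicle treated cultures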; settings: S. cerevisiae cln2 rad14 strain, active compounds read high
In short: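 Growth inhibition, relative to vehicle-treated controls, is the read-out. The test organism is a yeast strain with defined genetic alterations, cln2 rad14.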

[5] = NCI Yeast Anticancer Drug Screen. Data for the bub3 strain (AID 167); settings: S. cerevisiae bub3 mutant strain, active compounds read high
In short: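 Readout: yeast growth inhibition, expressed relative to vehicle-only wells. The test organism is a mutant strain from a panel with lesions in DNA repair or checkpoint genes.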

[6] = NCI Yeast Anticancer Drug Screen. Data for the mlh1 rad18 strain (AID 175); settings: S. cerevisiae mlh1 rad18 strain growth inhibition, active compounds read high
In short: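 Cells of a genetically altered yeast strain, deficient in DNA damage repair, were treated with compound. Their growth was then compared with that of vehicle-treated cultures to give inhibition.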

[7] = at 5.0 µM (retest, dose inferred, filed as 0.5)
[8] = at 50.0 µM (retest, dose inferred, filed as 5.0)

Row | Structure (SMILES) | growth inhibition [1, 7] | growth inhibition [1, 8] | growth inhibition ([1]; at 50.0 µM) | growth inhibition [2, 7] | growth inhibition [2, 8] | growth inhibition ([2]; at 50.0 µM) | growth inhibition [3, 7] | growth inhibition [3, 8] | growth inhibition ([3]; at 50.0 µM) | growth inhibition [4, 7] | growth inhibition [4, 8] | growth inhibition ([4]; at 50.0 µM) | growth inhibition [5, 7] | growth inhibition [5, 8] | growth inhibition ([5]; at 50.0 µM) | growth inhibition [6, 7] | growth inhibition [6, 8] | growth inhibition ([6]; at 50.0 µM)
1 | Cc1cccc2c1Oc1ccccc1C2N1C(=O)/C(=C/c2ccccc2Cl)SC1=S (configuration not stated) | 99% (active) | 74% (active) | 60.1% | 99% (active) | 48% | 29.1% | 100% (active) | 29% | 38.4% | 96% (active) | 1% | 16.4% | 99% (active) | 74% (active) | 12.6% | 99% (active) | 72% (active) | 64.2%
2 | CCCCCCCCCCCCCCCCC/C=N\NC(=O)CCCC(=O)N/N=C/CCCCCCCCCCCCCCCCC | 1% | -3% | 98.7% (active) | -4% | -2% | 99.1% (active) | -2% | -3% | 98% (active) | 4% | 10% | 99% (active) | 7% | 25% | 99.2% (active) | 2% | -25% | 98.3% (active)
3 | Cc1c(C)c(C)c(C(=O)c2ccccc2C(=O)NCCSC(C)(C)C)c(C)c1C | 42% | 49% | 82.6% (active) | 45% | 60% | 67.6% | -15% | -31% | 83.3% (active) | 53% | 41% | 76.6% (active) | 44% | 33% | 82.4% (active) | 47% | 55% | 84.3% (active)
4 | O=C(O)c1ccc([N+](=O)[O-])o1 | 6% | 32% | 61% | 1% | 16% | 25.1% | 4% | 27% | 70.8% (active) | 3% | 11% | 17.6% | -3% | 10% | 38.3% | 6% | 41% | 71.5% (active)
5 | CC1=NN(c2ccccc2)C(=O)C12[C@H](c1ccccc1)C2(C#N)C#N (some centres not stated) | 34% | 92% (active) | 84% (active) | 37% | 78% (active) | 54% | 46% | 96% (active) | 87.3% (active) | 25% | 74% (active) | 66.4% | 41% | 81% (active) | 77.6% (active) | 41% | 87% (active) | 75.8% (active)
6 | CCCCCCCN(CCCCCCC)CC(O)Cc1cc2c(c3ccccc13)CCCC2 (configuration not stated) | 6% | 97% (active) | 98.8% (active) | 17% | 98% (active) | 94.7% (active) | 36% | 98% (active) | 99.5% (active) | 4% | 97% (active) | 98.7% (active) | 3% | 96% (active) | 94.7% (active) | 24% | 97% (active) | 98% (active)
7 | CCCCN(CCO)CC(O)Cn1cnc2c(N)ncnc21 (configuration not stated) (tested in a mixture with another compound) | -12% | -5% | 21.9% | -12% | -8% | -5.45% | -18% | 0% | -3.9% | -18% | -7% | 18.7% | 1% | -8% | 3.2% | 3% | -4% | 25.9%
8 | Oc1ccc2c(c1O)/C(=C/C=NCC1(O)OCC(O)C(O)C1O)C=N2 (configuration not stated) | 2% | -7% | 67.3% | 5% | -7% | 67.4% | 4% | 1% | 88.4% (active) | 0% | -9% | 83.5% (active) | 2% | -3% | 48.3% | 2% | -2% | 77% (active)
9 | Cc1cccc(C)c1NC(=O)/C(Cl)=C(/Cl)C(=O)O | 66% | 98% (active) | 91.2% (active) | 67% | 99% (active) | 86.2% (active) | 82% (active) | 98% (active) | 88% (active) | 47% | 81% (active) | 82.8% (active) | 85% (active) | 99% (active) | 90% (active) | 63% | 99% (active) | 93.8% (active)
10 | [Cl][Pt+2][Cl].[NH-]CC1(C[NH-])CCCC1 | 28% | 40% | 0.2% | 14% | 19% | 0.9% | 26% | 39% | -26.1% | 7% | 30% | -3.1% | 19% | 34% | -19.2% | 26% | 72% (active) | -30%
11 | CC(CN(C)C)C(=O)/C=C/c1ccc(C(C)C)cc1 (configuration not stated) | 3% | 89% (active) | 93.2% (active) | 6% | 75% (active) | 37.3% | 9% | 93% (active) | 97.2% (active) | 11% | 26% | 25.8% | 0% | 81% (active) | 69% | -1% | 94% (active) | 91.4% (active)
12 | Cc1cc(N(CCOS(C)(=O)=O)CCOS(C)(=O)=O)ccc1C=Nc1cccc(Cl)c1 | 10% | 80% (active) | 90.3% (active) | 44% | 56% | 51.5% | 4% | 61% | 70.8% (active) | -3% | 57% | 13.1% | 0% | 15% | 29.7% | 24% | 92% (active) | 96.2% (active)
13 | Cc1cc(-c2ccccc2)c(C)c(-c2ccccc2)c1-c1ccccc1 | 5% | 4% | 74.6% (active) | 0% | -1% | 37.9% | 3% | 7% | 40% | -5% | 64% | 80.7% (active) | -13% | 13% | 57.4% | 1% | 16% | 60.8%
14 | O=C1NC(=S)S/C1=C\c1ccc(F)cc1 | -4% | 6% | 76% (active) | 7% | 15% | 85.7% (active) | 2% | 22% | 74.1% (active) | -9% | 1% | 64.8% | -2% | 0% | 57% | -4% | 4% | 80.3% (active)
15 | CC1CCN(CCOC(=O)C(c2ccccc2)C2C=CCCC2)C1 (configuration not stated) | 8% | 34% | 62.9% | 3% | 37% | 16.9% | 8% | 77% (active) | 51.1% | 7% | 37% | 41.8% | 9% | 55% | 36.5% | 14% | 75% (active) | 52.7%
16 | CC#CCCCCOC(=O)c1cc([N+](=O)[O-])cc([N+](=O)[O-])c1 | 97% (active) | 99% (active) | 99.5% (active) | 99% (active) | 100% (active) | 99.6% (active) | 98% (active) | 99% (active) | 99.6% (active) | 90% (active) | 99% (active) | 99.4% (active) | 98% (active) | 99% (active) | 99.7% (active) | 98% (active) | 99% (active) | 99.4% (active)
17 | CC(=O)Nc1ccc(/C=c2\sc3nnc(-c4cccnc4)n3c2=O)cc1 | 33% | 87% (active) | 89.8% (active) | 7% | 91% (active) | 88% (active) | 6% | 78% (active) | 87.2% (active) | -5% | 58% | 71% (active) | 8% | 94% (active) | 80.5% (active) | -17% | 95% (active) | 86.5% (active)
18 | Cc1occc1C(=S)Nc1ccc(Cl)c(/C=N/OC(C)C)c1 | 12% | 83% (active) | 77.5% (active) | 13% | 77% (active) | 59.2% | 13% | 80% (active) | 71.3% (active) | 24% | 81% (active) | 75.6% (active) | 22% | 86% (active) | 73.5% (active) | 17% | 91% (active) | 77.8% (active)
19 | Cc1ccc(C)c(C2CCCCC2O)c1 (configuration not stated) | -1% | -80% | 4.5% | -8% | -25% | -11.7% | -1% | -23% | -9.1% | 9% | -5% | 71.5% (active) | -13% | -87% | 51.1% | 0% | -40% | -16.1%
